The text below walks through data of PubChem BioAssay (NCI).

The panel holds about 83,000 compounds, 20% with a hit somewhere; the sample as a whole holds those more often.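 Percent growth is the endpoint: 0 to 100 indicates growth inhibition (40 means 60% inhibition), 0 means no net growth, and negative values indicate cell death.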 Values without a mark were called inactive. Active and inactive are the calls of the source. Rule for the calls: active = growth percent below 10; inactive = the rest.

Some test systems named below: DU-145 prostate; K-562 leukemia; MALME-3M melanoma; MDA-MB-231 breast; RXF 393 renal; SF-268 CNS; SF-295 CNS; SF-539 CNS; UACC-257 melanoma; M14 melanoma; HCT-15 colon; HT29 colon; SNB-75 CNS; SNB-19 CNS; PC-3 prostate; SK-MEL-5 melanoma; UACC-62 melanoma; SK-MEL-28 melanoma; LOX IMVI melanoma; U251 CNS.
Common to all, as to assay: NCI-60 one-dose screen, 48 h (100 = growth as untreated, 0 = no growth, -100 = all killed)
What all share (conditions): 10 µM

Regarding `O=C1CCn2c1c(O)c1ccccc1c2=O`, the growth in the test with DU-145 prostate is 114%; in the test with K-562 leukemia, 130%; with MALME-3M melanoma it was 124%; in the test on MDA-MB-231 breast, 115%; in the test with RXF 393 renal, 111%; in the test with SF-268 CNS, 114%. Besides, the growth in the test on SF-295 CNS was 97.2%; in the test with SF-539 CNS, 113%; in the test on UACC-257 melanoma, 99.8%; in the test with M14 melanoma, 107%; in the test on HCT-15 colon it was 114%; in the test on HT29 colon it was 108%. Besides, the growth is 86.6% in the test on SNB-75 CNS; 110% in the test on SNB-19 CNS; 100% in the test on PC-3 prostate; 103% in the test with SK-MEL-5 melanoma; 113% with UACC-62 melanoma; 107% with SK-MEL-28 melanoma.

`Cc1cc(O)ccc1C1=NN(c2ccc(S(C)(=O)=O)cc2)C(=O)CC1`: the growth with DU-145 prostate is 92.2%; in the test with K-562 leukemia, 20.6%; with MALME-3M melanoma it was 52.7%; with MDA-MB-231 breast it was 74.8%; in the test on RXF 393 renal it was 81.2%; with SF-268 CNS it was 80.3%. Moreover, the growth in the test with SF-295 CNS is 32.1%; in the test on SF-539 CNS, 73.8%; in the test with UACC-257 melanoma it was 93%; with M14 melanoma it was 49.2%; with HCT-15 colon, 44.9%; with HT29 colon, 38.9%. The growth with SNB-75 CNS is 75.2%; with SNB-19 CNS, 78.2%; with PC-3 prostate it was 77.9%; with SK-MEL-5 melanoma, 68.3%; with LOX IMVI melanoma, 67.5%; with SK-MEL-28 melanoma, 81.2%.

Consider `CC[C@@H]1NC(=O)[C@H]([C@H](O)[C@H](C)C/C=C/c2ccc(CN3C(=O)CCCC3=O)cc2)N(C)C(=O)[C@H](C(C)C)N(C)C(=O)[C@H](CC(C)C)N(C)C(=O)[C@H](CC(C)C)N(C)C(=O)[C@@H](C)NC(=O)[C@H](C)NC(=O)[C@H](CC(C)C)N(C)C(=O)[C@H](C(C)C)NC(=O)[C@H](CC(C)C)N(C)C(=O)CN(C)C1=O`, for which the growth in the test on DU-145 prostate is 64.1%; in the test on K-562 leukemia, 39.6%; with MALME-3M melanoma it was 83%; in the test with MDA-MB-231 breast, 51.4%; in the test with RXF 393 renal, 17.3%; in the test with SF-268 CNS it was 63.1%. Moreover, the growth is 39% in the test on SF-295 CNS; 23.7% in the test on SF-539 CNS; 20.8% in the test with UACC-257 melanoma; 19.5% with HCT-15 colon; -24.8% (active) with HT29 colon; 56.7% in the test with SNB-75 CNS. In addition, the growth with SNB-19 CNS was 60.7%; with U251 CNS, 60.2%; in the test on PC-3 prostate it was 37.3%; in the test on SK-MEL-5 melanoma, 23.2%; with UACC-62 melanoma, 59.4%; in the test with LOX IMVI melanoma, 1.01% (active). Also, in the test with SK-MEL-28 melanoma, the growth was 46.3%.

For `CC(C)(C)OC(=O)CC(S(=O)(=O)c1ccccc1)S(=O)(=O)c1ccccc1`, the growth with DU-145 prostate is 94.2%; in the test on K-562 leukemia it was 43.9%; with MALME-3M melanoma it was -41.1% (active); with MDA-MB-231 breast, 103%; in the test on RXF 393 renal, 69.4%; in the test with SF-268 CNS it was 102%. Also, the growth with SF-295 CNS was 110%; in the test with SF-539 CNS it was 107%; in the test with UACC-257 melanoma, 91.9%; in the test on M14 melanoma, 116%; in the test with HCT-15 colon, 77.9%; in the test with HT29 colon, 104%. Further, the growth in the test on SNB-75 CNS was 99.2%; in the test on SNB-19 CNS it was 95.2%; in the test on PC-3 prostate, 101%; in the test on SK-MEL-5 melanoma, 94.2%; in the test with UACC-62 melanoma, 103%; with SK-MEL-28 melanoma, 105%.

For `COc1ccccc1-n1c(-c2sc(NC(C)=O)nc2C)n[nH]c1=S`, the growth in the test on DU-145 prostate was 119%; with K-562 leukemia, 101%; in the test with MALME-3M melanoma it was 104%; with MDA-MB-231 breast it was 106%; with RXF 393 renal it was 107%; with SF-268 CNS, 94.9%. Further, the growth is 83.2% in the test with SF-295 CNS; 103% with SF-539 CNS; 114% with UACC-257 melanoma; 98.8% with M14 melanoma; 94.9% in the test with HCT-15 colon; 104% in the test with HT29 colon. Further, the growth in the test on SNB-75 CNS was 86.4%; in the test on SNB-19 CNS it was 103%; in the test with PC-3 prostate, 95.9%; in the test with SK-MEL-5 melanoma, 105%; in the test with LOX IMVI melanoma, 97.5%; in the test on SK-MEL-28 melanoma, 117%.

`COC(=O)c1c[nH]c2cc(OC(C)C)c(OC(C)C)cc2c1=O`: the growth was 110% in the test on DU-145 prostate; 98.9% in the test with K-562 leukemia; 125% with MALME-3M melanoma; 109% in the test on MDA-MB-231 breast; 94.7% with RXF 393 renal; 104% with SF-268 CNS. Moreover, the growth was 105% in the test on SF-295 CNS; 91% in the test with SF-539 CNS; 87.6% in the test with UACC-257 melanoma; 108% in the test on M14 melanoma; 101% with HCT-15 colon; 95.6% with HT29 colon. The growth with SNB-19 CNS was 105%; in the test on U251 CNS, 6.2% (active); with PC-3 prostate, 93.1%; in the test with SK-MEL-5 melanoma, 98.3%; in the test on UACC-62 melanoma, 106%; with LOX IMVI melanoma, 95.9%. In addition, the growth in the test with SK-MEL-28 melanoma is 117%.

For `CC(C)(O)CCl`, the growth is 109% with DU-145 prostate; 106% with K-562 leukemia; 116% in the test with MALME-3M melanoma; 99.8% in the test with MDA-MB-231 breast; 117% in the test with RXF 393 renal; 111% with SF-268 CNS. Further, the growth was 97.9% in the test on SF-295 CNS; 99.8% in the test on SF-539 CNS; 91.9% in the test on UACC-257 melanoma; 108% in the test on M14 melanoma; 102% in the test with HCT-15 colon; 110% with SNB-75 CNS. The growth is 102% in the test with SNB-19 CNS; 103% in the test with U251 CNS; 102% with PC-3 prostate; 104% in the test with SK-MEL-5 melanoma; 102% in the test on UACC-62 melanoma; 104% with LOX IMVI melanoma. In the test with SK-MEL-28 melanoma, the growth was 110%.

Regarding `COc1ccc(-c2nn(-c3cccc(Cl)c3)cc2-c2c(C#N)c(=O)n3[nH]c(-c4ccc(C)cc4)nc3c2C#N)cc1`, the growth in the test with DU-145 prostate is 28.4%; with K-562 leukemia, 4.62% (active); in the test with MALME-3M melanoma, 21.4%; in the test with MDA-MB-231 breast, -2.7% (active); in the test on RXF 393 renal, 28.2%; with SF-268 CNS, 35.8%. Besides, the growth with SF-295 CNS is 23.6%; with SF-539 CNS, 34.8%; in the test with UACC-257 melanoma, 96.9%; in the test on M14 melanoma, -10.9% (active); with HCT-15 colon, 65.2%; in the test with HT29 colon, 5.33% (active). Further, the growth with SNB-75 CNS was 36.4%; in the test on SNB-19 CNS it was 64.2%; with PC-3 prostate, 68.6%; in the test on SK-MEL-5 melanoma it was 68.6%; in the test with UACC-62 melanoma it was 57.1%; in the test with LOX IMVI melanoma, 39.7%. The growth in the test with SK-MEL-28 melanoma was 92.3%.
